Measurements: PubChem BioAssay (Tox21)
Inconclusive results are not listed. Active and inactive are the calls of the source. The call rests on the fitted dose curve; in most records, active means well fitted curve in the direction sought with a large enough effect in the repeat runs; inconclusive means weak or mixed curves; inactive means no such curve, though single readings can be large; an effect the other way counts as inactive or inconclusive.

Legend:
[1] = A CellTox Green Cytotoxicity Assay to monitor cytotoxicity in HEK293 cells - 32 hour (AID 1224881); further: nearly all actives have a fitted effect of over 40% in size
Summary of the method: (§1)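 HEK293 cells, 600/well, were preincubated 5 hours and then exposed to compounds at 37 C for up to 40 hours. A cell-impermeant cyanine dye staining dead-cell DNA was read by fluorescence at 0, 8, 16, 24, 32 and 40 h time points.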

[2] = A CellTox Green Cytotoxicity Assay to monitor cytotoxicity in HepG2 cells - 0 hour (AID 1224882); further: nearly all actives have a fitted effect of over 35% in size
Summary of the method: (§2)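 HepG2 cells, 600/well, preincubated 5 h with CellTox Green dye, then exposed to Tox21 compounds in DMSO at 37 C for up to 40 h. Dead-cell DNA fluorescence read at the indicated time point.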

[3] = A CellTox Green Cytotoxicity Assay to monitor cytotoxicity in HepG2 cells - 32 hour (AID 1224883); further: nearly all actives have a fitted effect of over 50% in size
Summary of the method: as §2

[4] = A CellTox Green Cytotoxicity Assay to monitor cytotoxicity in HEK293 cells - 8 hour (AID 1224884); further: nearly all actives have a fitted effect of over 35% in size
Summary of the method: as §1

[5] = qHTS RealTime-Glo MT Cell Viability Assay in HepG2 cells - 16 hour (AID 1224885); further: nearly all actives have a fitted effect of over 50% in size
Summary of the method: (§3)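 HepG2 cells were seeded at 600 cells/well together with NanoLuc luciferase and a cell-permeant prosubstrate, preincubated 5 h at 37 C/5% CO2, then pin-dosed with compounds in DMSO. Nonlytic luminescence from viable cells was read at each time point.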

[6] = qHTS RealTime-Glo MT Cell Viability Assay in HEK293 cells - 24 hour (AID 1224886); further: top concentration of the series differs between compounds; nearly all actives have a fitted effect of over 50% in size
Summary of the method: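 HEK293 cells were seeded at 600 cells/well together with NanoLuc luciferase and cell-permeant prosubstrate, preincubated 5 h at 37 C/5% CO2, then given compound in DMSO by pintool. Luminescence from viable-cell prosubstrate reduction was read repeatedly over 40 h.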

[7] = qHTS RealTime-Glo MT Cell Viability Assay in HEK293 cells - 8 hour (AID 1224887); further: top concentration of the series differs between compounds; nearly all actives have a fitted effect of over 50% in size
Summary of the method: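 600 cells/well were plated with the nonlytic NanoLuc/prosubstrate reagent, pre-incubated 5 h, then given 23 nL of compound in DMSO. Incubation at 37 C for 40 h, with luminescence from viable-cell-reduced substrate read repeatedly from 0 h.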

[8] = A CellTox Green Cytotoxicity Assay to monitor cytotoxicity in HEK293 cells - 16 hour (AID 1224888); further: nearly all actives have a fitted effect of over 35% in size
Summary of the method: as §1

[9] = qHTS RealTime-Glo MT Cell Viability Assay in HepG2 cells - 0 hour (AID 1224889); further: nearly all actives have a fitted effect of over 50% in size
Summary of the method: as §3

[10] = A CellTox Green Cytotoxicity Assay to monitor cytotoxicity in HepG2 cells - 8 hour (AID 1224890); further: nearly all actives have a fitted effect of over 45% in size
Summary of the method: as §2

Measured: Potency

O=C(N/N=C/c1ccc([N+](=O)[O-])o1)c1cc([N+](=O)[O-])cc([N+](=O)[O-])c1O
inactive: [1] | [2] | [3] | [4] | [5] | [6] | [7] | [8] | [9] | [10]

CCCCCCCCCCCCN(C)C
inactive: [1] | [2] | [3] | [4] | [5] | [6] | [7] | [8] | [9]

CCC[N+](CCC)(CCC)CCC
inactive: [1] | [2] | [3] | [4] | [5] | [6] | [7] | [8] | [9] | [10]

C[N+](C)(C)CCOC(=O)C(O)(c1ccccc1)c1ccccc1
inactive: [1] | [2] | [3] | [4] | [5] | [6] | [7] | [8] | [9] | [10]

CCCC1CCCCN1 (stereo not drawn)
inactive: [1] | [2] | [3] | [4] | [5] | [6] | [7] | [8] | [9] | [10]

NP(N)(=O)NC(=O)c1ccc(F)cc1
inactive: [1] | [2] | [3] | [4] | [5] | [6] | [7] | [8] | [9] | [10]

CCN(C(C)=O)c1cccc(-c2ccnc3c(C#N)cnn23)c1
inactive: [1] | [2] | [3] | [4] | [5] | [6] | [7] | [8] | [9]

C1CCNCC1
inactive: [1] | [2] | [3] | [4] | [5] | [6] | [7] | [8] | [9]

NC(=O)CF
inactive: [1] | [2] | [3] | [4] | [5] | [6] | [7] | [8] | [9] | [10]

CC(Oc1cc(Cl)c(Cl)cc1Cl)C(=O)O (stereo not drawn)
inactive: [1] | [2] | [3] | [4] | [5] | [6] | [7] | [8] | [9]

COc1ccc(C(O)(c2cncnc2)C2CC2)cc1 (stereo not drawn)
inactive: [1] | [2] | [3] | [4] | [5] | [6] | [7] | [8] | [9]

NCCc1cc(O)c(O)cc1O
inactive: [1] | [2] | [3] | [4] | [5] | [6] | [7] | [8] | [9] | [10]

Cc1cnc(C2=NC(C)(C(C)C)C(=O)N2)c(C(=O)O)c1 (stereo not drawn)
inactive: [1] | [2] | [3] | [4] | [5] | [6] | [7] | [8] | [9] | [10]

O=C1CC[C@@]2(O)[C@H]3Cc4ccc(O)c5c4[C@@]2(CCN3CC2CC2)[C@H]1O5
inactive: [1] | [2] | [3] | [4] | [5] | [6] | [7] | [8] | [9]

FC(F)OC(F)(F)C(F)Cl (stereo not drawn)
inactive: [1] | [2] | [3] | [4] | [5] | [6] | [7] | [8] | [9] | [10]

CCOP(=O)(SC(C)CC)N1CCSC1=O (stereo not drawn)
inactive: [1] | [2] | [3] | [4] | [5] | [6] | [7] | [8] | [9]

c1ccc2c(c1)-c1cccc3cccc-2c13
inactive: [1] | [2] | [3] | [4] | [5] | [6] | [7] | [8] | [9] | [10]

O=C(O)C(O)C(O)C(=O)O (stereo not drawn)
inactive: [1] | [2] | [3] | [4] | [5] | [6] | [7] | [8] | [9]

CC(C)(C)NCC(O)c1cc(Cl)c(N)c(C(F)(F)F)c1 (stereo not drawn)
inactive: [1] | [2] | [3] | [4] | [5] | [6] | [7] | [8] | [9]

O=C(O)c1cc(Cl)ccc1Cl
inactive: [1] | [2] | [3] | [4] | [5] | [6] | [7] | [8] | [9]

CC(C)c1ccc(NC(=O)N(C)C)cc1
inactive: [1] | [2] | [3] | [4] | [5] | [6] | [7] | [8] | [9] | [10]

C=C(C)C(=O)OCCCCOC(=O)C(=C)C
inactive: [1] | [2] | [3] | [4] | [5] | [6] | [7] | [8] | [9]

Nc1cc(Cl)cc(C(=O)O)c1Cl
inactive: [1] | [2] | [3] | [4] | [5] | [6] | [7] | [8] | [9] | [10]

CCOC(=O)c1cncn1C(C)c1ccccc1 (stereo not drawn)
inactive: [1] | [2] | [3] | [4] | [5] | [6] | [7] | [8] | [9]

CCCBr
inactive: [1] | [2] | [3] | [4] | [5] | [6] | [7] | [8] | [9] | [10]
